About 2,000 (36%) of roughly 5,500 compounds were called active. Another 18% or so got no clear call; they are omitted. Cut-off read from the data, not from the text of the source: active = normalized growth mostly below about 0.91 (no sharp cut-off); inconclusive = no clear call, values can overlap the other calls; inactive = mostly above about 0.92. Some of the results follow.
Assay: chemical genetic growth profiling, strain panel (AID 1159580);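 note: tested at 20 µM; growth read once vehicle control cultures reached saturation at 30 °C; 1 = growth at the plate median or of vehicle wells; lower values mean less growth of the strain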
Conditions: growth OD

Measured: normalized growth

CC(=O)NC1SCCC1=O (stereo not drawn)
inactive: S. cerevisiae deletion strains, locus YAL021C, strain ccr4, hits give low values 1.01 | S. cerevisiae deletion strains, locus YAL026C, strain drs2, hits give low values 0.983 | S. cerevisiae deletion strains, locus YAL030W, strain snc1, hits give low values 0.975 | S. cerevisiae deletion strains, locus YBL061C, strain skt5, hits give low values 0.985 | S. cerevisiae deletion strains, locus YBR009C, strain hhf1, hits give low values 0.971 | S. cerevisiae deletion strains, locus YBR021W, strain FUR4, hits give low values 1.02 | S. cerevisiae deletion strains, locus YBR023C, strain chs3, hits give low values 0.977 | S. cerevisiae deletion strains, locus YBR171W, strain sec66, hits give low values 0.998 | S. cerevisiae deletion strains, locus YBR229C, strain ROT2, hits give low values 1.01 | S. cerevisiae deletion strains, locus YBR231C, strain swc5, hits give low values 0.996 | S. cerevisiae deletion strains, locus YBR279W, strain paf1, hits give low values 0.99 | S. cerevisiae deletion strains, locus YCL011C, strain gbp2, hits give low values 0.974 | S. cerevisiae deletion strains, locus YCL016C, strain dcc1, hits give low values 0.99 | S. cerevisiae deletion strains, locus YCL029C, strain bik1, hits give low values 1.02 | S. cerevisiae deletion strains, locus YCL061C, strain MRC1, hits give low values 1 | S. cerevisiae deletion strains, locus YCL069W, strain vba3, hits give low values 0.981 | S. cerevisiae deletion strains, locus YCR088W, strain abp1, hits give low values 0.984 | S. cerevisiae deletion strains, locus YDL005C, strain med2, hits give low values 1.01 | S. cerevisiae deletion strains, locus YDL035C, strain GPR1, hits give low values 1.03 | S. cerevisiae deletion strains, locus YDL040C, strain nat1, hits give low values 0.992 | S. cerevisiae deletion strains, locus YDL074C, strain BRE1, hits give low values 0.994 | S. cerevisiae deletion strains, locus YDL101C, strain DUN1, hits give low values 1.01 | S. cerevisiae deletion strains, locus YDL134C, strain PPH21, hits give low values 1.03 | S. cerevisiae deletion strains, locus YDL185W, strain tfp1, hits give low values 1.01 | S. cerevisiae deletion strains, locus YDL192W, strain arf1, hits give low values 1.01 | S. cerevisiae deletion strains, locus YDR001C, strain nth1, hits give low values 0.986 | S. cerevisiae deletion strains, locus YDR069C, strain doa4, hits give low values 0.977 | S. cerevisiae deletion strains, locus YDR101C, strain arx1, hits give low values 0.982 | S. cerevisiae deletion strains, locus YDR137W, strain rgp1, hits give low values 1.01 | S. cerevisiae deletion strains, locus YDR159W, strain sac3, hits give low values 0.945 | S. cerevisiae deletion strains, locus YDR162C, strain NBP2, hits give low values 1.02 | S. cerevisiae deletion strains, locus YDR195W, strain ref2 0.97 | S. cerevisiae deletion strains, locus YDR297W, strain sur2, hits give low values 0.985 | S. cerevisiae deletion strains, locus YDR318W, strain mcm21, hits give low values 1.02 | S. cerevisiae deletion strains, locus YDR334W, strain swr1, hits give low values 0.982 | S. cerevisiae deletion strains, locus YDR335W, strain msn5, hits give low values 0.99 | S. cerevisiae deletion strains, locus YDR388W, hits give low values 1.02 | S. cerevisiae deletion strains, locus YDR392W, strain spt3, hits give low values 0.889 | S. cerevisiae deletion strains, locus YDR502C, strain sam2, hits give low values 0.999 | S. cerevisiae deletion strains, locus YEL003W, strain gim4, hits give low values 0.976 | S. cerevisiae deletion strains, locus YEL037C, strain rad23, hits give low values 0.975 | S. cerevisiae deletion strains, locus YEL061C, strain CIN8 (second series), hits give low values 0.981 | S. cerevisiae deletion strains, locus YEL061C, strain CIN8, hits give low values 1 | S. cerevisiae deletion strains, locus YER015W, strain faa2, hits give low values 1.01 | S. cerevisiae deletion strains, locus YER016W, strain bim1, hits give low values 0.982 | S. cerevisiae deletion strains, locus YER110C, hits give low values 1.02 | S. cerevisiae deletion strains, locus YER111C, strain swi4, hits give low values 0.977 | S. cerevisiae deletion strains, locus YER155C, strain BEM2 (second series), hits give low values 0.958 | S. cerevisiae deletion strains, locus YER155C, strain BEM2, hits give low values 1.01 | S. cerevisiae deletion strains, locus YER167W, strain BCK2, hits give low values 1.02 | S. cerevisiae deletion strains, locus YFR010W, strain ubp6, hits give low values 0.983 | S. cerevisiae deletion strains, locus YGL078C, strain dbp3, hits give low values 1 | S. cerevisiae deletion strains, locus YGL086W, strain mad1, hits give low values 0.999 | S. cerevisiae deletion strains, locus YGL167C, strain pmr1, hits give low values 0.977 | S. cerevisiae deletion strains, locus YGL173C, strain kem1, hits give low values 0.974 | S. cerevisiae deletion strains, locus YGL227W, strain vid30, hits give low values 0.986 | S. cerevisiae deletion strains, locus YGL240W, strain doc1, hits give low values 0.988 | S. cerevisiae deletion strains, locus YGL248W, strain PDE1, hits give low values 0.999 | S. cerevisiae deletion strains, locus YGL253W, strain hxk2, hits give low values 0.989 | S. cerevisiae deletion strains, locus YGR135W, strain pre9, hits give low values 1.05 | S. cerevisiae deletion strains, locus YGR252W, strain gcn5, hits give low values 1 | S. cerevisiae deletion strains, locus YHR013C, strain ard1, hits give low values 0.943 | S. cerevisiae deletion strains, locus YHR027C, strain rpn1, hits give low values 1 | S. cerevisiae deletion strains, locus YHR030C, strain SLT2, hits give low values 1 | S. cerevisiae deletion strains, locus YHR079C, strain IRE1 (second series), hits give low values 1 | S. cerevisiae deletion strains, locus YHR094C, strain hxt1, hits give low values 1.02 | S. cerevisiae deletion strains, locus YHR129C, strain ARP1, hits give low values 1.01 | S. cerevisiae deletion strains, locus YHR142W, strain chs7, hits give low values 1.02 | S. cerevisiae deletion strains, locus YHR200W, strain rpn10, hits give low values 1.02 | S. cerevisiae deletion strains, locus YIL066C, strain RNR3, hits give low values 0.998 | S. cerevisiae deletion strains, locus YIL073C, strain SPO22, hits give low values 1.04 | S. cerevisiae deletion strains, locus YIL125W, strain kgd1, hits give low values 1.01 | S. cerevisiae deletion strains, locus YIR030C, strain dcg1, hits give low values 1.01 | S. cerevisiae deletion strains, locus YJL092W, strain hpr5, hits give low values 0.995 | S. cerevisiae deletion strains, locus YJL095W, strain BCK1 (second series), hits give low values 1 | S. cerevisiae deletion strains, locus YJL095W, strain BCK1, hits give low values 0.994 | S. cerevisiae deletion strains, locus YJL115W, strain asf1, hits give low values 0.979 | S. cerevisiae deletion strains, locus YJL129C, strain trk1, hits give low values 1 | S. cerevisiae deletion strains, locus YJL134W, strain LCB3, hits give low values 1.01 | S. cerevisiae deletion strains, locus YJL154C, strain vps35, hits give low values 0.975 | S. cerevisiae deletion strains, locus YJL164C, strain tpk1, hits give low values 1.01 | S. cerevisiae deletion strains, locus YJL166W, strain qcr8, hits give low values 0.995 | S. cerevisiae deletion strains, locus YJL168C, strain set2, hits give low values 1.02 | S. cerevisiae deletion strains, locus YJL187C, strain SWE1 (second series), hits give low values 0.989 | S. cerevisiae deletion strains, locus YJL187C, strain SWE1, hits give low values 0.992 | S. cerevisiae deletion strains, locus YJR043C, strain POL32, hits give low values 1 | S. cerevisiae deletion strains, locus YKL009W, strain mrt4, hits give low values 0.999 | S. cerevisiae deletion strains, locus YKL068W, hits give low values 1 | S. cerevisiae deletion strains, locus YKL085W, strain MDH1 (second series), hits give low values 1.01 | S. cerevisiae deletion strains, locus YKL085W, strain MDH1, hits give low values 1.01 | S. cerevisiae deletion strains, locus YKL160W, strain elf1, hits give low values 1.04 | S. cerevisiae deletion strains, locus YKL190W, strain CNB1, hits give low values 0.998 | S. cerevisiae deletion strains, locus YKR001C, strain vps1, hits give low values 1.01 | S. cerevisiae deletion strains, locus YKR026C, strain gcn3, hits give low values 0.977 | S. cerevisiae deletion strains, locus YKR091W, strain srl3, hits give low values 0.99 | S. cerevisiae deletion strains, locus YLL001W, strain dnm1, hits give low values 1.02 | S. cerevisiae deletion strains, locus YLL026W, hits give low values 1 | S. cerevisiae deletion strains, locus YLL041C, strain sdh2, hits give low values 0.997 | S. cerevisiae deletion strains, locus YLR027C, strain aat2, hits give low values 1 | S. cerevisiae deletion strains, locus YLR039C, strain RIC1, hits give low values 1.01 | S. cerevisiae deletion strains, locus YLR058C, strain SHM2, hits give low values 1.01 | S. cerevisiae deletion strains, locus YLR102C, strain apc9, hits give low values 1.01 | S. cerevisiae deletion strains, locus YLR221C, strain rsa3, hits give low values 1.01 | S. cerevisiae deletion strains, locus YLR258W, strain gsy2, hits give low values 0.985 | S. cerevisiae deletion strains, locus YLR262C, strain YPT6 (second series), hits give low values 0.99 | S. cerevisiae deletion strains, locus YLR262C, strain YPT6, hits give low values 1 | S. cerevisiae deletion strains, locus YLR268W, strain sec22, hits give low values 1 | S. cerevisiae deletion strains, locus YLR320W, strain mms22, hits give low values 0.999 | S. cerevisiae deletion strains, locus YLR330W, strain CHS5, hits give low values 1.01 | S. cerevisiae deletion strains, locus YLR342W, strain FKS1 (second series), hits give low values 1.07 | S. cerevisiae deletion strains, locus YLR342W, strain FKS1, hits give low values 0.979 | S. cerevisiae deletion strains, locus YLR357W, strain rsc2, hits give low values 0.991 | S. cerevisiae deletion strains, locus YLR370C, strain arc18, hits give low values 0.992 | S. cerevisiae deletion strains, locus YLR371W, strain rom2, hits give low values 1.01 | S. cerevisiae deletion strains, locus YLR384C, strain iki3, hits give low values 0.979 | S. cerevisiae deletion strains, locus YLR418C, strain cdc73, hits give low values 1.02 | S. cerevisiae deletion strains, locus YML016C, strain PPZ1, hits give low values 0.998 | S. cerevisiae deletion strains, locus YML032C, strain rad52, hits give low values 0.995 | S. cerevisiae deletion strains, locus YML120C, strain ndi1, hits give low values 0.985 | S. cerevisiae deletion strains, locus YML124C, strain tub3, hits give low values 1.01 | S. cerevisiae deletion strains, locus YMR058W, strain fet3, hits give low values 0.989 | S. cerevisiae deletion strains, locus YMR078C, strain ctf18, hits give low values 1.01 | S. cerevisiae deletion strains, locus YMR125W, strain sto1, hits give low values 0.959 | S. cerevisiae deletion strains, locus YMR129W, hits give low values 0.995 | S. cerevisiae deletion strains, locus YMR205C, strain PFK2, hits give low values 0.969 | S. cerevisiae deletion strains, locus YMR223W, strain ubp8, hits give low values 1.03 | S. cerevisiae deletion strains, locus YMR231W, strain pep5, hits give low values 0.976 | S. cerevisiae deletion strains, locus YMR307W, strain GAS1, hits give low values 0.996 | S. cerevisiae deletion strains, locus YNL067W, strain RPL9B, hits give low values 0.987 | S. cerevisiae deletion strains, locus YNL071W, strain lat1, hits give low values 0.984 | S. cerevisiae deletion strains, locus YNL209W, strain ssb2, hits give low values 0.979 | S. cerevisiae deletion strains, locus YNL233W, strain BNI4, hits give low values 0.984 | S. cerevisiae deletion strains, locus YNL248C, strain rpa49, hits give low values 1.01 | S. cerevisiae deletion strains, locus YNL250W, strain rad50, hits give low values 1.04 | S. cerevisiae deletion strains, locus YNL271C, strain bni1, hits give low values 1.01 | S. cerevisiae deletion strains, locus YNL298W, strain CLA4, hits give low values 1.01 | S. cerevisiae deletion strains, locus YNL307C, strain MCK1, hits give low values 1.02 | S. cerevisiae deletion strains, locus YNL322C, strain KRE1 (second series), hits give low values 0.989 | S. cerevisiae deletion strains, locus YNR049C, strain mso1, hits give low values 0.975 | S. cerevisiae deletion strains, locus YNR052C, strain pop2, hits give low values 1.01 | S. cerevisiae deletion strains, locus YOL006C, strain TOP1, hits give low values 0.961 | S. cerevisiae deletion strains, locus YOL012C, strain htz1 1.01 | S. cerevisiae deletion strains, locus YOL147C, strain pex11, hits give low values 1.01 | S. cerevisiae deletion strains, locus YOR001W, strain rrp6, hits give low values 1.01 | S. cerevisiae deletion strains, locus YOR061W, strain CKA2, hits give low values 1.01 | S. cerevisiae deletion strains, locus YOR069W, strain VPS5, hits give low values 1 | S. cerevisiae deletion strains, locus YOR070C, strain gyp1, hits give low values 0.986 | S. cerevisiae deletion strains, locus YOR080W, strain dia2, hits give low values 0.987 | S. cerevisiae deletion strains, locus YOR083W, strain WHI5, hits give low values 1.05 | S. cerevisiae deletion strains, locus YOR106W, strain vam3, hits give low values 1.01 | S. cerevisiae deletion strains, locus YOR136W, strain idh2, hits give low values 1 | S. cerevisiae deletion strains, locus YOR144C, strain elg1, hits give low values 1 | S. cerevisiae deletion strains, locus YOR184W, strain ser1, hits give low values 1.03 | S. cerevisiae deletion strains, locus YOR265W, strain rbl2, hits give low values 0.997 | S. cerevisiae deletion strains, locus YOR270C, strain vph1, hits give low values 0.973 | S. cerevisiae deletion strains, locus YOR290C, strain snf2, hits give low values 0.919 | S. cerevisiae deletion strains, locus YOR316C, strain cot1, hits give low values 1.01 | S. cerevisiae deletion strains, locus YPL051W, strain arl3, hits give low values 1.01 | S. cerevisiae deletion strains, locus YPL055C, strain LGE1, hits give low values 0.93 | S. cerevisiae deletion strains, locus YPL078C, strain atp4, hits give low values 1.01 | S. cerevisiae deletion strains, locus YPL106C, strain sse1, hits give low values 0.978 | S. cerevisiae deletion strains, locus YPL240C, strain hsp82, hits give low values 0.994 | S. cerevisiae deletion strains, locus YPR119W, strain clb2, hits give low values 1.01 | S. cerevisiae deletion strains, locus YPR141C, strain kar3, hits give low values 1 | S. cerevisiae deletion strains, locus YPR163C, strain tif3, hits give low values 1.02 | S. cerevisiae deletion strains, locus YPR167C, strain met16, hits give low values 1.01 | S. cerevisiae deletion strains, strain wtn01, hits give low values 1.01 | S. cerevisiae strains, strain wild type, hits give low values 1.01
